Source: PubChem BioAssay (NCI)
This is part of a sample that, as a whole, favours compounds with a hit. Of some 83,000 tested, about 20% had one in any assay.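 Note: values are percent growth. 100 is the growth of untreated cells, values between 100 and 0 indicate rising inhibition; between -100 and 0 indicates cell death.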 Activity calls are given as the source filed them. The calls were made as follows: active = growth percent below 10; inactive = the rest.

Key:
Assay in all cases: NCI-60 one-dose screen, 48 h (100 = growth as untreated, 0 = no growth, -100 = all killed)
Settings in all cases: 10 µM unless noted
NCI-H23 lung = system: NCI-H23 lung
NCI-H226 lung = system: NCI-H226 lung
NCI-H322M lung = system: NCI-H322M lung
HOP-62 NSCLC = system: HOP-62 NSCLC
NCI-H460 lung = system: NCI-H460 lung
HOP-92 NSCLC = system: HOP-92 NSCLC
NCI-H522 lung = system: NCI-H522 lung
A549/ATCC NSCLC = system: A549/ATCC NSCLC
786-0 renal = system: 786-0 renal
COLO 205 colon = system: COLO 205 colon

Measured: growth

COc1ccc(-c2cc(-c3nnc(SCC(=O)Nc4ccc(C(C)=O)cc4)o3)c3ccccc3n2)cc1
inactive: NCI-H226 lung 17.1% | NCI-H322M lung 79.9% | A549/ATCC NSCLC 22.3% | COLO 205 colon 21.7%
active: NCI-H23 lung 0.0219% | HOP-62 NSCLC -33.9% | NCI-H460 lung -54.4% | HOP-92 NSCLC -10.1% | NCI-H522 lung -28.7% | 786-0 renal -72.3%

CC1CCN(CCCCCOc2ccc3oc4cc(Cl)ccc4c(=O)c3c2)CC1
inactive: NCI-H23 lung 87.7% | NCI-H226 lung 113% | NCI-H322M lung 73.8% | HOP-62 NSCLC 82.2% | NCI-H460 lung 36.3% | HOP-92 NSCLC 93.6% | NCI-H522 lung 69.9% | A549/ATCC NSCLC 68.6% | 786-0 renal 65.1% | COLO 205 colon 36.6%

COc1ccc2c(c1)OC13Oc4cc(OC)ccc4C=C1CCCCC3=C2
inactive: NCI-H23 lung 91.6% | NCI-H226 lung 88.4% | NCI-H322M lung 105% | HOP-62 NSCLC 99.3% | NCI-H460 lung 94.4% | HOP-92 NSCLC 80.7% | NCI-H522 lung 66.2% | A549/ATCC NSCLC 73.8% | 786-0 renal 87.2% | COLO 205 colon 101%

Cc1c(Cl)cccc1NC(=O)c1sc2nc3c(cc2c1N)CN(Cc1ccccc1)CC3
inactive: NCI-H23 lung 66.1% | NCI-H226 lung 72.3% | NCI-H322M lung 73.1% | HOP-62 NSCLC 38.4% | NCI-H460 lung 22% | HOP-92 NSCLC 51.8% | A549/ATCC NSCLC 58.6% | 786-0 renal 42.9% | COLO 205 colon 51.5%
active: NCI-H522 lung 0.814%

O=C(Nc1cc(Nc2ncccc2-c2ncnc3nc[nH]c23)ccc1F)c1cc(C(F)(F)F)cc(C(F)(F)F)c1
active: NCI-H23 lung -3.98% | HOP-62 NSCLC -14.4% | NCI-H460 lung -30.4% | HOP-92 NSCLC -31.3% | A549/ATCC NSCLC 0.774% | 786-0 renal -3.09% | COLO 205 colon -60.2%
inactive: NCI-H226 lung 16.8% | NCI-H322M lung 46.7% | NCI-H522 lung 11.7%

COC(=O)c1cncc(C(=O)Nc2ccc(-n3cnc4ccccc43)cc2)c1
inactive: NCI-H23 lung 102% | NCI-H226 lung 89.6% | NCI-H322M lung 95.6% | HOP-62 NSCLC 94.8% | NCI-H460 lung 96.9% | HOP-92 NSCLC 86.7% | NCI-H522 lung 84% | A549/ATCC NSCLC 94.4% | 786-0 renal 105% | COLO 205 colon 106%

NC(=N\N=C\c1ccccc1O)/C(N)=N/N=C/c1ccccc1O
inactive: NCI-H23 lung 90.9% | NCI-H226 lung 96% | NCI-H322M lung 80.5% | HOP-62 NSCLC 84.5% | NCI-H460 lung 70.1% | HOP-92 NSCLC 76.2% | NCI-H522 lung 63.5% | A549/ATCC NSCLC 73.6% | 786-0 renal 85.2% | COLO 205 colon 97.1%

COc1cc(NCC(=O)Nc2cc(Nc3ccc(C)cc3)ncn2)c(Cl)c(OC)c1Cl
inactive: NCI-H23 lung 91.7% | NCI-H226 lung 85.4% | NCI-H322M lung 84.8% | HOP-62 NSCLC 87% | NCI-H460 lung 101% | HOP-92 NSCLC 78.7% | NCI-H522 lung 74.1% | A549/ATCC NSCLC 80.1% | 786-0 renal 96.7% | COLO 205 colon 85.8%

COCCOC(=O)COc1ccc(OC)cc1
inactive: NCI-H23 lung 105% | NCI-H226 lung 97.3% | NCI-H322M lung 94.9% | HOP-62 NSCLC 111% | NCI-H460 lung 108% | HOP-92 NSCLC 98.3% | NCI-H522 lung 115% | A549/ATCC NSCLC 99.2% | 786-0 renal 109% | COLO 205 colon 115%

CC1(C)CC[C@]2(c3nnc(-c4ccncc4)o3)CC[C@]3(C)C(=CC[C@@H]4[C@@]5(C)CCC(=O)C(C)(C)[C@@H]5CC[C@]43C)[C@@H]2C1
inactive: NCI-H23 lung 85.6% | NCI-H226 lung 64.9% | NCI-H322M lung 91.3% | HOP-62 NSCLC 87.6% | NCI-H460 lung 77.9% | HOP-92 NSCLC 92.2% | NCI-H522 lung 71.2% | A549/ATCC NSCLC 73.7% | 786-0 renal 85% | COLO 205 colon 85%

Nc1ccccc1NC(=O)c1ccc(CSc2nc(N3CCOCC3)c3cccn3n2)cc1
inactive: NCI-H23 lung 22.5% | NCI-H322M lung 22% | HOP-62 NSCLC 15.5% | NCI-H460 lung 15.3% | A549/ATCC NSCLC 11.8% | 786-0 renal 17.3%
active: NCI-H226 lung 6.52% | HOP-92 NSCLC -6.72% | NCI-H522 lung -50.3% | COLO 205 colon -29%

CNS(=O)(=O)c1cccc(-c2ccc3c4c(n(C)c(=O)c3c2)-c2ccccc2C4=O)c1
inactive: NCI-H23 lung 43.9% | NCI-H226 lung 33.1% | NCI-H322M lung 92.8% | HOP-62 NSCLC 22.2% | HOP-92 NSCLC 61.2% | NCI-H522 lung 49.3% | A549/ATCC NSCLC 24% | 786-0 renal 25.3% | COLO 205 colon 66.5%
active: NCI-H460 lung 7.51%

O=C1CCc2ccccc2N1
inactive: NCI-H23 lung 99.4% | NCI-H226 lung 104% | NCI-H322M lung 87.9% | HOP-62 NSCLC 102% | NCI-H460 lung 110% | HOP-92 NSCLC 101% | NCI-H522 lung 101% | A549/ATCC NSCLC 101% | 786-0 renal 101% | COLO 205 colon 97.1%

COc1ccc(-c2cc(-c3nnc(SCC(=O)Nc4ccc(/C(C)=N\O)cc4)o3)c3ccccc3n2)cc1
inactive: NCI-H23 lung 99.5% | NCI-H226 lung 96.3% | NCI-H322M lung 113% | HOP-62 NSCLC 99.3% | NCI-H460 lung 105% | HOP-92 NSCLC 109% | NCI-H522 lung 87% | A549/ATCC NSCLC 100% | 786-0 renal 95.5% | COLO 205 colon 118%

Cn1c2c(c3ccc(-c4ccn[nH]4)cc3c1=O)C(=O)c1ccccc1-2
inactive: NCI-H23 lung 25.3% | NCI-H322M lung 87.3% | HOP-62 NSCLC 17.2% | HOP-92 NSCLC 79.3% | NCI-H522 lung 48.8% | 786-0 renal 12.3% | COLO 205 colon 53.8%
active: NCI-H226 lung 0.642% | NCI-H460 lung 1.75% | A549/ATCC NSCLC 8.44%

C=C(C)[C@@H]1CC[C@]2(C(=O)N=C=S)CC[C@]3(C)[C@H](CC[C@@H]4[C@@]5(C)CCC(=O)C(C)(C)[C@@H]5CC[C@]43C)[C@@H]12
inactive: NCI-H23 lung 32.9% | NCI-H226 lung 48.8% | NCI-H322M lung 42.8% | HOP-62 NSCLC 30.1% | HOP-92 NSCLC 18.2% | NCI-H522 lung 15.3% | A549/ATCC NSCLC 26.2% | 786-0 renal 37.2%
active: NCI-H460 lung 6.85% | COLO 205 colon -19.1%

N#Cc1c(-c2ccc(Cl)cc2)cc(-c2cc3ccccc3o2)nc1SCC(=O)c1ccc(Cl)cc1
inactive: NCI-H23 lung 91.7% | NCI-H226 lung 102% | NCI-H322M lung 104% | HOP-62 NSCLC 91.4% | NCI-H460 lung 107% | HOP-92 NSCLC 83.7% | NCI-H522 lung 97.5% | A549/ATCC NSCLC 111% | 786-0 renal 97.2% | COLO 205 colon 106%

Nc1ccccc1NS(=O)(=O)c1ccc(Cl)cc1
inactive: NCI-H23 lung 94.5% | NCI-H226 lung 103% | NCI-H322M lung 81.9% | HOP-62 NSCLC 106% | NCI-H460 lung 104% | HOP-92 NSCLC 78.8% | NCI-H522 lung 85.2% | A549/ATCC NSCLC 107% | 786-0 renal 98% | COLO 205 colon 104%

Cc1cc(C)nc(NS(=O)(=O)c2ccc(Nc3ccc4c5c(n(CCCN(C)C)c(=O)c4c3)-c3ccccc3C5=O)cc2)n1
inactive: NCI-H23 lung 83.9% | NCI-H226 lung 83.3% | NCI-H322M lung 109% | HOP-62 NSCLC 70.1% | NCI-H460 lung 28.9% | HOP-92 NSCLC 90.1% | NCI-H522 lung 73% | A549/ATCC NSCLC 52.3% | 786-0 renal 80.5% | COLO 205 colon 70.4%

C[C@H]1[C@H](C)CC[C@]2(C(=O)OCCOCCOCC[P+](c3ccccc3)(c3ccccc3)c3ccccc3)CC[C@]3(C)C(=CC[C@@H]4[C@@]5(C)CC[C@H](OC(=O)C(Cl)Cl)C(C)(C)[C@@H]5CC[C@]43C)[C@H]12
inactive: NCI-H226 lung 15% | NCI-H322M lung 27.8% | HOP-62 NSCLC 25.3% | A549/ATCC NSCLC 11.2%
active: NCI-H23 lung 5.49% | NCI-H460 lung 6.27% | HOP-92 NSCLC -26.6% | NCI-H522 lung -15.3% | 786-0 renal -38.3% | COLO 205 colon -7.06%

COc1cc2c(cc1OC)C(Sc1ccc(Cl)cc1)c1c(nc(N)c(C#N)c1N)O2 (stereo not given)
inactive: NCI-H226 lung 16.2% | NCI-H322M lung 42.1% | HOP-62 NSCLC 63% | HOP-92 NSCLC 20.1% | A549/ATCC NSCLC 44.1%
active: NCI-H23 lung -20.2% | NCI-H460 lung -55% | NCI-H522 lung -67.6% | 786-0 renal -17.1% | COLO 205 colon -65.6%

COc1ccc(-c2nnc(N3CCN(C(=O)CN4CCN(c5ccc(OC)cc5)CC4)CC3)nc2-c2ccc(OC)cc2)cc1
active: NCI-H226 lung -81.4% | HOP-62 NSCLC 1.58% | HOP-92 NSCLC -62.9% | NCI-H522 lung -84.5%
inactive: NCI-H23 lung 21.4% | NCI-H322M lung 32.6% | NCI-H460 lung 29.3% | A549/ATCC NSCLC 59.1% | 786-0 renal 26.3% | COLO 205 colon 19%

COc1ccc(-c2nc(C#N)c(NCC(c3ccco3)N3CCCC3)o2)cc1 (stereo not given)
inactive: NCI-H23 lung 53.7% | NCI-H226 lung 101% | NCI-H322M lung 43.3% | HOP-62 NSCLC 47.1% | NCI-H460 lung 24.1% | HOP-92 NSCLC 58.2% | NCI-H522 lung 30.6% | A549/ATCC NSCLC 43.7% | 786-0 renal 34% | COLO 205 colon 19.9%

CCOC(=O)c1c(C)nc2c(c1N)/C(=C/c1ccc[nH]1)C(=O)N2Cc1ccc(C(F)(F)F)cc1
inactive: NCI-H23 lung 51.8% | NCI-H226 lung 38.1% | NCI-H322M lung 74.4% | HOP-62 NSCLC 23.6% | NCI-H460 lung 16.8% | HOP-92 NSCLC 41.1% | NCI-H522 lung 43.3% | A549/ATCC NSCLC 48.9% | 786-0 renal 22.9% | COLO 205 colon 75.6%

Cc1ccc(CS/C(=C\c2ccc([N+](=O)[O-])cc2)C(=O)c2ccc(F)cc2)cc1
active: NCI-H522 lung -5.69%
inactive: NCI-H23 lung 57.2% | NCI-H226 lung 67% | NCI-H322M lung 103% | HOP-62 NSCLC 83.4% | NCI-H460 lung 82.3% | HOP-92 NSCLC 96.2% | A549/ATCC NSCLC 85% | 786-0 renal 76.9% | COLO 205 colon 54.2%

CCSc1ccc(C2C(Br)C(=O)N2c2cc(OC)c(OC)c(OC)c2)cc1 (stereo not given)
inactive: NCI-H23 lung 25.2% | NCI-H226 lung 50.2% | NCI-H322M lung 50.5% | HOP-62 NSCLC 30% | NCI-H460 lung 10.1% | HOP-92 NSCLC 28.2% | A549/ATCC NSCLC 18.2%
active: NCI-H522 lung 7.68% | 786-0 renal 8.1% | COLO 205 colon -38.5%
